# Data published in PubChem BioAssay AID1611 (NINDS Approved Drug Screening Program, 2009).
# Test: HSE-luciferase reporter activators – cell-based (AID 1611)
# Conditions: human cells, HSE-luciferase heat shock reporter; stronger effect = higher value
row,Structure (SMILES),fold change
1,CC1=CC(=O)c2ccccc2C1=O,0.86
2,CCOC(N)=O,0.87
3,CCCCC1(COC(=O)CCC(=O)O)C(=O)N(c2ccccc2)N(c2ccccc2)C1=O,0.82
4,CN1CCC(=C2c3ccccc3CC(=O)c3sccc32)CC1,1.41
5,NCCCCC(N)C(=O)NC(Cc1ccc(O)cc1)C(=O)NC(CCCCN)C(=O)O (stereo not given),0.95
6,C=CCc1ccccc1OCC(O)CNC(C)C (stereo not given),1.15
7,NNCCc1ccccc1,0.93
8,CC[C@@H](C(=O)C(C)[C@@H](O)[C@H](C)CCc1ccc(C)c(O)c1C(=O)O)C1OC(CC)(C2CC[C@](O)(CC)[C@H](C)O2)C[C@@H]1C (stereo not given in full),1.12
9,NC(N)=NC(=O)c1nc(Cl)c(N)nc1N,0.89
10,CC(=O)[C@@]1(O)CCC2C3C[C@H](C)C4=CC(=O)C=CC4(C)[C@@]3(F)[C@@H](O)C[C@@]21C (stereo not given in full),1.43
11,O=C1CCC(N2C(=O)c3ccccc3C2=O)C(=O)N1 (stereo not given),0.89
12,CC(=O)OCC1=C(C(=O)O)N2C(=O)[C@@H](NC(=O)CSc3ccncc3)[C@H]2SC1,0.82
13,Cc1ccccc1N1C(=O)c2cc(S(N)(=O)=O)c(Cl)cc2NC1C (stereo not given),0.83
14,CN(C)CCC(c1ccccc1)c1ccccn1 (stereo not given),1.7
15,C#C[C@]1(OC(C)=O)CCC2C3CCC4=CC(=O)CC[C@@H]4C3CC[C@@]21C (stereo not given in full),0.92
16,CCCCCCCCCCCCCCCC(=O)OC/C=C(C)/C=C/C=C(C)/C=C/C1=C(C)CCCC1(C)C,1.08
17,Cc1onc(-c2ccccc2)c1C(=O)NC1C(=O)N2[C@@H]1SC(C)(C)[C@@H]2C(=O)O (stereo not given in full),1.85
18,NS(=O)(=O)c1cc2c(cc1Cl)NCNS2(=O)=O,0.97
19,CCC(=O)c1ccc2c(c1)N(CC(C)N(C)C)c1ccccc1S2 (stereo not given),0.88
20,CC(C[N+](C)(C)C)OC(N)=O (stereo not given),0.9
21,O=C1C[C@@H](c2ccc(O)cc2)Oc2cc(O)cc(O)c21,0.8
22,CO[C@@H]1[C@@H](OC(N)=O)[C@@H](O)[C@H](Oc2ccc3c(O)c(NC(=O)c4ccc(O)c(CC=C(C)C)c4)c(=O)oc3c2C)OC1(C)C,1.06
23,CC1(C)O[C@@H]2CC3C4C[C@H](F)C5=CC(=O)CC[C@]5(C)C4[C@@H](O)C[C@]3(C)[C@]2(C(=O)CO)O1 (stereo not given in full),1.35
24,c1ccc(CN(CC2=NCCN2)c2ccccc2)cc1,1.78
25,COc1cccc(OC)c1C(=O)N[C@@H]1C(=O)N2[C@@H]1SC(C)(C)[C@@H]2C(=O)O,0.82
26,CC(=O)NS(=O)(=O)c1ccc(N)cc1,0.98
27,NCC(O)CC(=O)O (stereo not given),0.94
28,Cc1ccccc1OCC(O)CO (stereo not given),0.73
29,CC(C)=CCC/C(C)=C/CO,3.1
30,CN(C)C(=O)Oc1cccc([N+](C)(C)C)c1,1.23
